SRC3 inh: SRC3 coactivator transcriptional activity inhibitors, primary screen, cell-based, luminescence | hit rate 0.17% among 360,000 | inhibition, % at 3.6 µM | HEK293 GAL4-SRC3 luciferase reporter | Nuclear receptor coactivator 3 (Homo sapiens), Q9Y6Q9;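 active = inhibition above a per-campaign cutoff, the mean of all compounds plus 3 SD, cut at about 60% in these data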;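 also: 0% = DMSO-treated cells and 100% = gossypol-treated cells at 36 µM; higher means less SRC3-driven luciferase light from the GAL4 reporter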
NCOA2 inhibitor: inhibition of GAL4-SRC2 driven luciferase reporter, primary screen, SRC2 inhibitor project, cell-based, luminescence | HEK293 GAL4-SRC2 luciferase reporter | inhibition, % at 9 µM | hit rate 0.17% among 370,000 | AID 651957, 2012;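 active = inhibition above the mean inhibition of all tested compounds plus 3 SD, set per campaign, cut at about 52% in these data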;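 also: 0% = DMSO treated cells and 100% = cells given Gossypol at 36 µM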
SRC1 inh: SRC1 coactivator transcriptional activity inhibitors, primary screen, cell-based, luminescence. Nuclear receptor coactivator 1 (Homo sapiens), Q15788. HEK293 GAL4-SRC1 luciferase reporter. inhibition, % at 3.6 µM. hit rate 0.12% among 360,000. AID 588354, 2011;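 active = inhibition above the campaign mean plus 3 SD, with each screening campaign given its own cutoff, cut at about 60% in these data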;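 also: 0% = DMSO treated cells and 100% = gossypol at 36 µM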
GalR3 antag: GalR3 antagonists in HEK293 cells, primary screen, cell-based, fluorescence readout | HEK293 GalR3-CNG cAMP membrane potential fluorescence; galR3 body fused to GalR1 C-terminus | inhibition, % at 3 µM | hit rate 0.44% among 360,000 | AID 651719, 2012;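 active = inhibition above the screen-wide average plus 3 SD, cut at about 13% in these data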;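 also: forskolin and galanin both at EC90 stimulate the cells; cAMP rise reported by CNG channel membrane potential dye signal; 0% = forskolin plus galanin with DMSO and 100% = forskolin alone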
NR5A2 inv ag: LRH-1 (NR5A2) inverse agonists, primary screen, cell-based, luminescence, HEK293T, StAR-luciferase reporter; AID 602396, 2012; Nuclear receptor subfamily 5 group A member 2 (Homo sapiens), O00482; LRH-1 transfected, 24 h; inhibition, % at 3.6 µM; hit rate 0.13% among 360,000;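 active = inhibition above the mean inhibition of all tested compounds plus 3 SD, cut at about 73% in these data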;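 also: 0% = DMSO wells and 100% = reporter-only cells lacking LRH-1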
NR2F2 inh: NR2F2 transcriptional activity inhibitors, primary screen, cell-based, luciferase reporter, HEK293T, luminescence | COUP transcription factor 2 (Homo sapiens), P24468 | hit rate 0.7% among 370,000 | HEK293T NGFI-A luciferase reporter | inhibition, % at 8.6 µM;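 active = inhibition above a per-plate cutoff, mean inhibition of test wells between control levels plus 3 SD, cut at about 38% in these data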;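 also: cells cotransfected with COUP-TFII expression vector driving the NGFI-A reporter; 0% = median of COUP-TF2 test wells and 100% = reporter-only cells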
Gal4-VP16 ctr: Gal4-VP16 luciferase reporter inhibitors, counter-screen for COUP-TFII antagonist project, cell-based, luminescence, HEK293 | AID 687007, 2013 | shares compounds with NR2F2 inh | inhibition, % at 8.5 µM | hit rate 25% among 2,500; in the data active = inhibition above about 13%
NR2F2 inh conf: NR2F2 transcriptional activity inhibitors, confirmation, cell-based, luciferase reporter, HEK293, triplicate. hit rate 45% among 2,500. inhibition, % at 8.5 µM. AID 687008, 2013. HEK293 NGFI-A luciferase reporter, luminescence. shares compounds with NR2F2 inh;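 active = mean inhibition over three repeats above a set limit taken from the earlier primary screen, cut at about 38% in these data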;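 also: 100% = cells given the luciferase reporter alone without the COUP-TF2 vector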
Numbers without * were called inactive; · = no result shown. The list is not random: actives were taken first. Their share in the collection is about 1.1%.

SMILES	SRC3 inh	NCOA2 inhibitor	SRC1 inh	GalR3 antag	NR5A2 inv ag	NR2F2 inh	Gal4-VP16 ctr	NR2F2 inh conf
CN(C)C(=O)c1ccc(NC(=O)c2cccc(S(=O)(=O)N3CCCc4ccccc43)c2)cc1	-16	14	2	-5	-44	39*	-6	0
CC(C)C[C@H]1COc2cccc(N3CCCCC3)c2S(=O)(=O)N1	·	13	·	-5	·	6	·	·
COc1cccc(-c2nnc(SCc3cc(C)ccc3C)n2Cc2ccco2)c1	·	18	·	·	·	41*	9	11
CSc1ncccc1C(=O)N1CCCC(N2CCN(c3ccccc3C)CC2)C1 (stereo unspecified)	9	17	-3	-7	-3	-4	·	·
Cc1cc(Cl)c(S(=O)(=O)N2CCCC2)cc1OCC(=O)NC1CCCCC1	21	19	-14	-2	-16	62*	4	26
Cc1ccccc1NC(=O)CSc1nnc(-c2cc(-c3ccccc3)n[nH]2)n1N	·	-4	·	·	·	0	·	·
CC(C)CC(N)c1csc(Nc2ncccn2)n1 (stereo unspecified)	10	-3	6	-4	28	43*	-41	17
COC(=O)[C@]12C[C@H](CC(=O)NCc3cccc(C(F)(F)F)c3)C(=O)N(Cc3cccc4ccccc34)C1=C[C@H](C1CCCC1)O[C@@H]2C	·	19	·	·	·	4	·	·
COc1ccccc1N(/N=C1\Sc2ccccc2C1=O)C(C)=O	26	-18	21	-1	27	39*	-21	33
C[C@H](CO)N1C[C@H](C)[C@@H](CN(C)C(=O)Nc2cccc(C(F)(F)F)c2)OCc2cn(nn2)CCCC1=O	·	1	·	-4	·	-6	·	·
COc1ccc(-n2c(C)c(C(C)=O)c3cc(O)ccc32)cc1	59	48	68*	1	8	44*	10	18
CC1=NNC(=O)C1CCC(=O)N/N=C/c1c(Cl)cccc1Cl (stereo unspecified)	0	4	-18	1	18	13	·	·
COc1cccc(CNC(=O)c2cc3c(C)nc4ccccc4c3o2)c1	-19	22	2	·	22	38*	3	16
COc1ccc([N+](=O)[O-])cc1NC(=S)NC(NC(=O)C(c1ccccc1)c1ccccc1)C(Cl)(Cl)Cl (stereo unspecified)	6	13	7	-6	4	41*	0	13
COC(=O)[C@]12C[C@H](CC(=O)NCC3CCCCC3)C(=O)N(CCc3ccc(OC)c(OC)c3)C1=C[C@H](COCc1ccccc1)O[C@@H]2C	·	11	·	·	·	-2	·	·
CC(=O)Nc1ccc(Nc2nc(-c3cc4ccccc4oc3=O)cs2)cc1	-62	-8	-25	-4	-55	40*	-135	-68
Cc1ccc(NC(=O)c2cc3ccccc3o2)cc1S(=O)(=O)N(C)C	-78	-87	-105	2	-143	-52	·	·
O=C(NCCN1C(=O)S/C(=C\c2ccc(OC(F)F)cc2)C1=O)C1=COCCO1	-9	·	-19	·	-11	·	·	·
CN(C(=O)c1cn(C)c2ccccc12)c1ccc(Oc2cccnc2)cc1	·	23	·	-9	·	47*	-3	37
CN(C)S(=O)(=O)c1cccc(C(=O)NCC(=O)NC2CCN(Cc3ccccc3)CC2)c1	-24	-20	-3	-10	1	-6	·	·
COc1ccc(CCNC(=O)CCNC(=O)c2ccc([N+](=O)[O-])cc2)cc1	4	19	9	-10	15	39*	4	3
COc1ccc(C(=O)N[C@H]2CC[C@@]34CCCN3C(=O)CCC[C@H]4[C@H]2C)cc1	·	·	·	·	·	6	·	·
